# Experimental data published in PubChem BioAssay (NCI).
# About 79,000 compounds went through this panel and 15% of them were active in at least one assay; those are over-represented in the sample as a whole. A number with no mark means an inactive call. The source made the active and inactive calls. Rule as the data show it: active = growth inhibition above about 70%; inactive = the rest.
# Test: NCI Yeast Anticancer Drug Screen. Data for the sgs1 mgt1 strain (AID 161);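 also: 0% = growth of cultures given vehicle only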
# Details: S. cerevisiae sgs1 mgt1 strain, stronger effect = higher value
# Procedure: Growth inhibition of yeast strains with defined genetic alterations is measured as a screen for potential anti-cancer activity. Selected strains with alterations in DNA damage repair or cell cycle control were exposed to compounds and growth inhibition was measured relative to vehicle treated controls. The strain used in this assay is sgs1 mgt1
# [1] = at 5.0 µM (retest, dose inferred, filed as 0.5)
# [2] = at 50.0 µM (retest, dose inferred, filed as 5.0)
Compound,growth inhibition [1],growth inhibition [2],growth inhibition (at 50.0 µM)
Cc1nn(C)c2ccc3ccccc3c(=O)c12,2%,50%,42.6%
CN1CC[N+](C)(Cc2ccc(C[N+]3(C)CC[N+](C)(Cc4ccc(CCl)cc4)CC3)cc2)CC1 (configuration not stated),2%,83% (active),99.4% (active)
Ic1[nH]c(I)c(I)c1I,10%,95% (active),97% (active)
CO/C(=N\N=C(/c1ccccc1)C(F)(F)F)c1ccncc1,15%,76% (active),71.8% (active)
Cc1ccccc1Sc1ncnc2ccccc12,-13%,70% (active),55.5%
C(=C\c1ccc(-[n+]2nc(-c3ccccc3)nn2-c2ccccc2)cc1)/c1ccccc1,79% (active),100% (active),93.4% (active)
Cc1ccc(C(=O)CCCN2CCOCC2)c(C)c1,27%,57%,58.8%
C=CCOC(=O)N(C(=O)OCC=C)C(Cc1ccc(O)cc1)C(=O)NNc1ccccc1 (configuration not stated),11%,51%,69.7%
COc1cccc2c1N[S@](=O)S2,1%,68%,77.9% (active)
CSC(=S)NN=C(c1ccccn1)c1ccccn1,92% (active),99% (active),85.4% (active)
Cc1c(C(=O)O)nc(C(Br)(Br)Br)[nH]c1=O,2%,26%,71.3% (active)
C=CCOCCC=O,2%,4%,36%
CCCCCCCCCCCCCCCCNC(=O)/C(=C\c1ccccc1O)NC(=O)c1ccccc1,0%,14%,71.7% (active)
NCCOB1c2ccccc2Cc2ccccc21,-3%,99% (active),-3.8%
